# PubChem BioAssay (Tox21)
# Inconclusive results are not listed. Where a call stands in place of a potency, no number is given. Calls of active or inactive are those of the source. Calls follow the shape of the dose curve; as a rule, active = well fitted curve in the direction sought with a large enough effect in the repeat runs; inconclusive = weak or mixed curves; inactive = no such curve, though single readings can be large; an effect the other way counts as inactive or inconclusive.
# Test system: not listed separately
# Test: Caspase-3/7 induction in HepG2 cells by small molecules, qHTS cell viability counter screen (AID 1346981); also: nearly all actives have a fitted effect of over 30% in size
# Conditions: CellTiter-Fluor fluorescence, 17 h; series mostly up to 92.4 µM
# Method in brief: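 HepG2, WT, 2,000 cells/well; 5 hr pre-incubation 37 C/5% CO2; compound pin-transferred from DMSO; 16 hr exposure; CellTiter-Fluor, 1 hr; fluorescence read.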
SMILES,Potency,"activity change, negative = cytotoxicity"
O=C(O)c1cc(-c2ccc(F)cc2F)ccc1O,inactive,
NC(=S)NC(N)=S,inactive,
C=CCCC(=O)/C=C/C1C(C)=CCCC1(C)C (stereo not given),inactive,
CC1(C)CC(O)CC(C)(C)N1,inactive,
OC[C@H]1O[C@H](O[C@H]2O[C@H](CO)[C@@H](O)[C@H](O)[C@H]2O)[C@H](O)[C@@H](O)[C@@H]1O,inactive,
C[C@H]1NCc2cc(-c3ccc4c(=O)c(C(=O)O)cn(C5CC5)c4c3OC(F)F)ccc21,,-1.4% [at 19 µM] (inactive)

# Biological target: Nuclear receptor subfamily 1 group I member 2 (Homo sapiens) (UniProt O75469)
# Sequence (O75469 whole entry, looked up): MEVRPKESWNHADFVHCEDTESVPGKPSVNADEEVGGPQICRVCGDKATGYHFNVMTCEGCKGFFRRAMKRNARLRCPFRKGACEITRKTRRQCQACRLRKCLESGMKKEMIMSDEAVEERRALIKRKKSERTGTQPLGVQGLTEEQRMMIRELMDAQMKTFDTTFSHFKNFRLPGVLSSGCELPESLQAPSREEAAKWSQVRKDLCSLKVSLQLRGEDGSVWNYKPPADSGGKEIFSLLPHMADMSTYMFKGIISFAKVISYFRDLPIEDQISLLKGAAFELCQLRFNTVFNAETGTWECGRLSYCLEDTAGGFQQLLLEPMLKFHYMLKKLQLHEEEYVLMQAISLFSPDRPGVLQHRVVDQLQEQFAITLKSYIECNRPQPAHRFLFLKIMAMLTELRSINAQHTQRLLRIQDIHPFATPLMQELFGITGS
# Test: Human pregnane X receptor (PXR) small molecule agonists, qHTS assay (AID 1346982); also: nearly all actives have a fitted effect of over 35% in size; also: potency is read from the fitted curve at half-maximal effect
# Conditions: PXR-Luc HepG2, CYP3A4 luciferase reporter, 24 h; series mostly up to 92.4 µM
# Method in brief: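 Luciferase signal from ONE-Glo (30 min, room temperature) measured activation of hPXR-driven CYP3A4 reporter expression in PXR-Luc HepG2 cells treated with compounds for 24 hr at 37 C.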
SMILES,Potency,activation
Cc1ccc(C)cc1,inactive,
COC(=O)c1ccccc1C,inactive,
Cc1ccc(C(C)C)cc2c(C)ccc1-2,10.6 µM (active),
CCc1ccc(Br)cc1,inactive,
CC(C)NC[C@@H](O)COc1ccc(CC(N)=O)cc1,inactive,
COC(C)=O,inactive,
CC(C)CCOC(=O)/C=C/c1ccccc1,inactive,
Cc1cccc(C)c1NC(=O)c1ccc(N)cc1,inactive,
C=CCn1c(=O)n(CC=C)c(=O)n(CC=C)c1=O,inactive,
O[C@@H]([C@H](O)[C@H](O)CBr)[C@H](O)CBr,inactive,
CC(C)Cn1cnc2c(N)nc3ccccc3c21,,5.89% [at 19 µM] (inactive)
CC(C)CCCCCOC(=O)CCS,inactive,
CCCC[P+](C)(CCCC)CCCC,61.9 µM (active),
Sc1nc2ccccc2s1,54.5 µM (active),
O=C(/C=C/c1ccc(O)c(O)c1)O[C@@H](C(=O)O)[C@@H](OC(=O)/C=C/c1ccc(O)c(O)c1)C(=O)O,inactive,
Cc1c(C)c2c(c(C)c1O)CC[C@@](C)(CCC[C@H](C)CCC[C@H](C)CCCC(C)C)O2,inactive,
Cc1c(F)c(N2CCNC(C)C2)cc2c1c(=O)c(C(=O)O)cn2C1CC1 (stereo not given),inactive,

SMILES,Potency,activation
OC[C@@H](O)[C@@H](O)CO,inactive,
CCCCCc1ccc(Cl)cc1,inactive,
C=Cc1cccc(C)c1,inactive,
Nc1nc(N)nc(-c2cc(Cl)ccc2Cl)n1,inactive,
CCCCCC(C)OC(=O)COc1ccc(Cl)c2cccnc12 (stereo not given),24.3 µM (active),
O=C1OC2(c3ccc(O)cc3Oc3cc(O)ccc32)c2ccc(N=C=S)cc21,inactive,
CC(C)(C)NSc1nc2ccccc2s1,49.4 µM (active),
CCCCC(CC)COC(=O)CCCCC(=O)OCc1ccccc1 (stereo not given),inactive,
Cc1c(C)c2c(c(C)c1OC(=O)c1cccnc1)CC[C@@](C)(CCC[C@H](C)CCC[C@H](C)CCCC(C)C)O2,inactive,
[Cu+],inactive,
O=C(O)c1cc(-c2ccc(F)cc2F)ccc1O,inactive,
O=C1c2ccccc2C(=O)N1SC1CCCCC1,inactive,
C=CCCC(=O)/C=C/C1C(C)=CCCC1(C)C (stereo not given),27.3 µM (active),
CC/C=C\CCCCCO,inactive,
CC1(C)CC(O)CC(C)(C)N1,55.5 µM (active),
OC[C@H]1O[C@H](O[C@H]2O[C@H](CO)[C@@H](O)[C@H](O)[C@H]2O)[C@H](O)[C@@H](O)[C@@H]1O,inactive,
C[C@H]1NCc2cc(-c3ccc4c(=O)c(C(=O)O)cn(C5CC5)c4c3OC(F)F)ccc21,,-6.61% [at 19 µM] (inactive)
